Test results reported in PubChem BioAssay (Tox21).
Records with an inconclusive call do not appear. Where a call stands in place of a potency, no number is given. Calls of active or inactive are those of the source. Calls follow the shape of the dose curve; as a rule, active = well fitted inhibition curve with a large enough effect in the signal ratio in the repeat runs, with a control signal flat; inconclusive = weak or mixed curves, or effect the other way; inactive = flat fitted curve, though single readings scatter; the % refers to the signal ratio.

These compounds were tested against D(2) dopamine receptor (Homo sapiens) (UniProt P14416) (assay: Dopamine D2 receptor (DRD2) small molecule antagonists, cell-based qHTS assay (AID 1963595)). Settings: HEK293-DRD2 cAMP HTRF antagonist mode; series mostly up to 92.4 µM.
D(2) dopamine receptor (Homo sapiens), sequence (P14416 whole entry, looked up): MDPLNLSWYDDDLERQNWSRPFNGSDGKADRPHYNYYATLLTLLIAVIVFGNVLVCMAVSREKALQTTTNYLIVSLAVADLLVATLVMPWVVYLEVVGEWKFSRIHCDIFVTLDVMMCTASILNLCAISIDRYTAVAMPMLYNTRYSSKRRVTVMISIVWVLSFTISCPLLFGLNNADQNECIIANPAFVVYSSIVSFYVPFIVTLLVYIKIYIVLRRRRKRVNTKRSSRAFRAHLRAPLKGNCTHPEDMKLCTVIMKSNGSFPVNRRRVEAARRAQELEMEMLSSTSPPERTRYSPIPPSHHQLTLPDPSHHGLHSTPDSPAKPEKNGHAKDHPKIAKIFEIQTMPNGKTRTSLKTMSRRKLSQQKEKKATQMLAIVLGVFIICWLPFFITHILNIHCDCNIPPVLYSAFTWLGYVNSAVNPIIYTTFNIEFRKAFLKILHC
Description: National Center for Advancing Translational Sciences [NCATS]
Division of Preclinical Innovation [DPI]
U.S. Environmental Protection Agency [EPA]
National Institutes of Environmental Health Sciences [NIEHS]
National Toxicology Program [NTP]
U.S. Food and Drug Administration [FDA]
DRD2 is the D2 subtype of the dopamine receptor, which is coupled to Gi subtype of G protein-coupled receptor. This G protein-coupled receptor inhibits adenylyl cyclase activity. The DRD2-HEK293 cell line stably expressing D2 dopamine receptor can be used for screening agonists and antagonists of interactions between D2 and its ligands. The Hek293-DRD2 cAMP assay is based on HTRF technology. It measures changes of cAMP accumulation in response to Gi coupled GPCR activation or inhibition.
Tox21 Assay Protocol Summary:
DRD2-Hek293 cells were dispensed at 600 cells/3uL/well in 1536-well white plates using a Multidrop Dispenser. After the assay plates were incubated at a 37 C/5% CO2 incubator for 24 h, 1 uL of Ro20-1724 at final concentration of 0.1 mM was transferred to the assay plate by a Flying Reagent Dispenser. Following Ro20-1724 addition, 23 nL of compound dissolved in DMSO, positive controls or DMSO only was added to the assay plates via Wako pintool station. The assay plates were incubated at room temperature for 10 min. Next, 1 uL of mixture of NKH477 (final concentration at 200 nM) and quinpirole (final concentration at 12 nM) was added into the plates. After the assay plates were incubated at room temperature for an additional 30 min, 2.5 ul/well of cAMP-d2 and 2.5 ul/well of anti-cAMP-cryptate were added respectively into the assay plates using a Flying Reagent Dispenser. The plates were incubated at room temperature for 1 h. The fluorescence intensity in the plates was measured at 340 nm excitation and 665 & 620 nm emission by an Envision plate reader.

| Compound | Potency |
| --- | --- |
| O=C1OC(=O)C2CC=CCC12 (stereo not given) | inactive |
| CC1(C)C(O)C(C)(C)C1O (stereo not given) | inactive |
| O=[Si]=O | inactive |
| CSc1nnc(C(C)(C)C)c(=O)[nH]1 | inactive |
| O=C(/C=C/c1ccccc1)OCc1ccccc1 | inactive |
| CC1=C(C=O)C(C)(C)CC=C1 | inactive |
| CC1COc2ccccc2N1 (stereo not given) | inactive |
| Nc1cccc(N)n1 | inactive |
| C[C@@H]1CCC[C@H](C)N1 | inactive |
| CC1=CC(=O)[C@H]2C[C@@H]1C2(C)C | inactive |
| O=C1c2cccc(O)c2C(=O)c2c(O)cccc21 | inactive |
| CC#N | inactive |
| Cc1cc(C)cc(OCC2CNC(=O)O2)c1 (stereo not given) | inactive |
| Cc1oncc1C(=O)Nc1ccc(C(F)(F)F)cc1 | inactive |
| C=CC(C)(O)CC/C=C(/C)CCC=C(C)C (stereo not given) | inactive |
| CN(C)c1ccc(C(=N)c2ccc(N(C)C)cc2)cc1 | inactive |
| COc1cc(/C=C/C(N)=O)cc(OC)c1OC | inactive |
| C/C=C(\C)C(=O)OCc1ccccc1 | inactive |
| CC(=O)/C=C/C1C(C)=CCCC1(C)C (stereo not given) | inactive |
| CN(C)Cc1ccccc1O | inactive |

| Compound | Potency |
| --- | --- |
| O=C(O)C1CCC(C(=O)O)CC1 (stereo not given) | inactive |
| CC(C)NCC(O)COc1cccc2ccccc12 (stereo not given) | inactive |
| CCOc1c(N2CCOCC2)cnn(C)c1=O | inactive |
| CN1C(CCl)Nc2cc(Cl)c(S(N)(=O)=O)cc2S1(=O)=O (stereo not given) | inactive |
| CCCCC(CC)COCC1CO1 (stereo not given) | inactive |
| COC(=O)OC | inactive |
| CC(=O)c1cccc([N+](=O)[O-])c1 | inactive |
| COc1ccccc1/C=C/C=O | inactive |
| CC(C)c1cc2c(cc1S(=O)(=O)O)[C@@]1(C)CCC[C@@](C)(C(=O)O)[C@@H]1CC2 | inactive |
| COC(=O)c1ccccc1C | inactive |
| CCCCCCc1ccc(-c2ccc(C#N)cc2)cc1 | inactive |
| ClCCCl | inactive |
| CNC(=O)[C@H]1O[C@@H](n2cnc3c(NCc4cc(Cl)ccc4OCc4cc(C)no4)ncnc32)[C@H](O)[C@@H]1N | inactive |
| C=CC(=O)NC(C)C | inactive |
| O=S1(=O)OC(c2ccc(O)cc2)(c2ccc(O)cc2)c2ccccc21 | inactive |
| COC(OC)OC | inactive |
| Cc1ccc(NC(=O)N(C)C)cc1NC(=O)N(C)C | inactive |
| O=C(c1ccccc1)c1ccccc1O | inactive |
| CC1(C)O[C@@H]2C[C@H]3[C@@H]4C[C@H](F)C5=CC(=O)C=C[C@]5(C)[C@@]4(F)[C@@H](O)C[C@]3(C)[C@]2(C(=O)CO)O1 | inactive |
| CCCCCCCCS(=O)(=O)Cl | inactive |
